Measurements reported in PubChem BioAssay (Tox21).
Records with an inconclusive call do not appear. Calls of active or inactive are those of the source. Unless noted, calls come from the whole dose curve; as a rule, active = well fitted curve in the direction sought with a large enough effect in the repeat runs; inconclusive = weak or mixed curves; inactive = no such curve, though single readings can be large; an effect the other way counts as inactive or inconclusive.

What was measured:
[1] = qHTS assay to identify small molecule agonists of the estrogen related receptor signaling pathway with the pleiotropic PPARgamma coactivator (PGC) from Tox21 10K library (AID 1224842); note: nearly all actives have a fitted effect of over 15% in size
Procedure, shortened: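 PGC/ERR reporter cells (NTP line) were seeded 2,000 per well, rested 6 h at 37 C/5% CO2, then pin-dosed with compounds in DMSO for 18 h at 37 C; luciferase read by One-Glo luminescence after 30 min at room temperature.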

[2] = target: Thyrotropin receptor (Homo sapiens) (UniProt P16473); assay: qHTS assay to identify small molecule agonists of the thyroid stimulating hormone receptor (TSHR) signaling pathway (AID 1224843; calls by dose curve; note: nearly all actives have a fitted effect of over 45% in size)
Procedure, shortened: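 Using 15 concentrations per compound in triplicate, cAMP production was monitored in TSHR-HEK293 cells after 30 min compound incubation at RT; HTRF reagents followed, with fluorescence intensity recorded after 1 h.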

[3] = qHTS assay to identify small molecule agonists of the hypoxia (HIF-1) signaling pathway - cell viability counter screen (AID 1224844; calls by dose curve; note: nearly all actives have a fitted effect of over 50% in size)
Procedure, shortened: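 Same wells as the HIF-1 reporter screen; ME-180 cells carrying HRE-bla, 17 hr treatment at 37C; CellTiter-Glo luminescence read after 30 min at room temperature.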

[4] = qHTS assay to identify small molecule agonists of H2AX (AID 1224845; active = well fitted activation curve with a large enough effect in the signal ratio in the repeat runs, not every such curve was filed as active; the % refers to the signal ratio)
Procedure, shortened: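 Wild-type CHO-K1 cells plated overnight, then exposed 3 hr at 37C to compounds at 15 concentrations (0.76% DMSO). Lysed, then HTRF anti-pH2AX(S139)-cryptate/anti-H2AX-d2 detection after 24 hr at room temperature; emissions 665 and 620 nm.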

[5] = qHTS assay to identify small molecule agonists of H2AX - cell viability counter screen (AID 1224847; calls by dose curve; note: top concentration of the series differs between compounds; nearly all actives have a fitted effect of over 30% in size)
Procedure, shortened: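 We seed wild-type CHO-K1 cells overnight, treat them for 3 hr at 37C with compounds in 15-concentration series, and quantify remaining viability by CellTiter-Glo luminescence.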

[6] = qHTS assay to identify small molecule antagonists of the estrogen related receptor (ERR) signaling pathway from Tox21 library (AID 1224848); note: nearly all actives have a fitted effect of over 50% in size
Procedure, shortened: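 Tox21 10K compounds in DMSO tested for ERR pathway antagonism in NTP's ERR cell line; 18 h, 37 C exposure; ONE-Glo luminescence.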

[7] = qHTS assay to identify small molecule agonists of the estrogen related receptor (ERR) signaling pathway from Tox21 library (AID 1224849; calls by dose curve; note: nearly all actives have a fitted effect of over 15% in size)
Procedure, shortened: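 Reporter cells (ERR, NTP source) treated with Tox21 10K compounds 18 h, 37 C. Readout: ONE-Glo luminescence, 30 min RT.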

[8] = qHTS RealTime-Glo MT Cell Viability Assay in HepG2 cells - 24 hour (AID 1224867); note: nearly all actives have a fitted effect of over 50% in size
Procedure, shortened: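 HepG2 cells (600/well) were dispensed with RealTime-Glo reagents, incubated 5 h at 37 °C, then treated with compounds in DMSO for up to 40 h. Nonlytic NanoLuc luminescence reflecting viable cells was read at each stated time point.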

[9] = qHTS RealTime-Glo MT Cell Viability Assay in HEK293 cells - 32 hour (AID 1224868); note: top concentration of the series differs between compounds; nearly all actives have a fitted effect of over 50% in size
Procedure, shortened: (§1)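 HEK293 cells seeded with NanoLuc/prosubstrate reagent, rested 5 h at 37 C, then dosed and kept at 37 C up to 40 h. Nonlytic real-time luminescence from viable cells read at 0, 8, 16, 24, 32 and 40 h.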

[10] = A CellTox Green Cytotoxicity Assay to monitor cytotoxicity in HEK293 cells - 0 hour (AID 1224869); note: nearly all actives have a fitted effect of over 50% in size
Procedure, shortened: (§2)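 Homogeneous no-lysis format: HEK293 cell suspension mixed with CellTox Green reagent, seeded, incubated 5 h at 37 C/5% CO2, then dosed by pintool with compound in DMSO.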

[11] = qHTS RealTime-Glo MT Cell Viability Assay in HepG2 cells - 40 hour (AID 1224870); note: nearly all actives have a fitted effect of over 50% in size
Procedure, shortened: (§3)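 HepG2 cells mixed with RealTime-Glo MT reagents (NanoLuc plus cell-permeant prosubstrate) were seeded at 600 cells/well, incubated 5 h at 37 C/5% CO2, then pinned with compounds in DMSO; nonlytic luminescence tracked viability during 40 h treatment.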

[12] = A CellTox Green Cytotoxicity Assay to monitor cytotoxicity in HEK293 cells - 40 hour (AID 1224871); note: nearly all actives have a fitted effect of over 45% in size
Procedure, shortened: as §2

[13] = qHTS RealTime-Glo MT Cell Viability Assay in HEK293 cells - 16 hour (AID 1224872)
Procedure, shortened: as §1

[14] = qHTS RealTime-Glo MT Cell Viability Assay in HepG2 cells - 8 hour (AID 1224873); note: nearly all actives have a fitted effect of over 55% in size
Procedure, shortened: as §3

[15] = qHTS RealTime-Glo MT Cell Viability Assay in HEK293 cells - 40 hour (AID 1224874); conditions: RealTime-Glo luminescence; max response: active compounds read low; note: nearly all actives have a fitted effect of over 50% in size
Procedure, shortened: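 Measured as luminescence from the same continuously cultured HEK293 wells at successive time points (0, 8, 16, 24, 32, 40 h) after compound addition. Reagent present from seeding; dosing at 5 h; incubation 37 C.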

[16] = qHTS assay to identify small molecule agonists of the hypoxia (HIF-1) signaling pathway (AID 1224846; active = well fitted activation curve with a large enough effect in the signal ratio in the repeat runs, not every such curve was filed as active; the % refers to the signal ratio)
Procedure, shortened: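 In ME-180 cells bearing an HRE-bla construct, 17 h treatment with DMSO-dissolved compounds at 37C was followed by CCF4-AM loading to quantify reporter induction.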

[17] = A CellTox Green Cytotoxicity Assay to monitor cytotoxicity in HEK293 cells - 24 hour (AID 1224875); note: series mostly up to about 77 µM; nearly all actives have a fitted effect of over 45% in size
Procedure, shortened: as §2

[18] = qHTS assay to identify small molecule antagonists of the estrogen related receptor signaling pathway with the pleiotropic PPARgamma coactivator (PGC) from Tox21 10K library - cell viability counter screen (AID 1224840; active = well fitted cell-killing curve with a large enough effect in the repeat runs, not every such curve was filed as active; note: nearly all actives have a fitted effect of over 40% in size)
Procedure, shortened: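 Viability counter screen, PGC/ERR cells: 17.5 h compound exposure at 37 C, CellTiter-Fluor fluorescence endpoint.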

[19] = qHTS assay to identify small molecule antagonists of the estrogen related receptor signaling pathway with the pleiotropic PPARgamma coactivator (PGC) from Tox21 10K library (AID 1224841; call rule not given here)
Procedure, shortened: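 In the PGC/ERR line, DMSO solutions of test chemicals are pin-delivered to 2,000 cells/well six hours after dispensing. Following eighteen hours' incubation, One-Glo reagent is added and luminescence recorded.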
% is set by controls: 0 for no effect and ±100 for the full control effect.

Sequence of Thyrotropin receptor (Homo sapiens) (P16473 whole entry, looked up): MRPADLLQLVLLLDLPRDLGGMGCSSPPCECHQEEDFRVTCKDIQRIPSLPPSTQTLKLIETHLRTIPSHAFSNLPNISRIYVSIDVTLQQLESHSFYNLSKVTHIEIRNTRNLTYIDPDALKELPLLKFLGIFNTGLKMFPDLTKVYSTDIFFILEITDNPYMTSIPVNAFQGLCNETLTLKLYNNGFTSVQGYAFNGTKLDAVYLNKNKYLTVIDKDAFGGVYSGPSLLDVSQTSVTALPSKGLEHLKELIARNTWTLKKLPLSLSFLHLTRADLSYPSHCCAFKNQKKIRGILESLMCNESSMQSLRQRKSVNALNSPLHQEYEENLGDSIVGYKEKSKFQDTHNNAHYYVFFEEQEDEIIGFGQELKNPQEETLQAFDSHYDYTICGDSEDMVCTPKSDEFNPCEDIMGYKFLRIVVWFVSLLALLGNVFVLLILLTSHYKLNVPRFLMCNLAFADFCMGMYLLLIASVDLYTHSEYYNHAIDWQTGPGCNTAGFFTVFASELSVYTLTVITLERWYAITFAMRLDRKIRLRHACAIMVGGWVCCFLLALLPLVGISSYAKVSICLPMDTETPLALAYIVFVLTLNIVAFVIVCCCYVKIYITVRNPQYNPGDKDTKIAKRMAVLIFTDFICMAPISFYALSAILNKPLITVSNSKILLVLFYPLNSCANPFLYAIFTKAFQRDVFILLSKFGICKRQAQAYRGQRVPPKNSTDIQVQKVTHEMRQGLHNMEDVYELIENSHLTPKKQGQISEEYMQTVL

CN[C@@H]1[C@@H](O)[C@@H](O[C@@H]2[C@H](O)[C@H](O[C@H]3OC(CN)=CC[C@H]3N)[C@@H](N)C[C@H]2N)OCC1(C)O (stereo partly drawn)
inactive: outcome [1] | outcome [2] | outcome [3] | outcome [4] | Potency [5] | Potency [6] | outcome [7] | outcome [8] | Potency [9] | Potency [10] | outcome [11] | Potency [12] | Potency [13] | outcome [14] | max response [15] 1.03%

COc1ccc(OC)c(NC(=O)CC(C)=O)c1
inactive: outcome [2] | outcome [3] | outcome [4] | outcome [16] | Potency [5] | outcome [8] | Potency [9] | Potency [10] | Potency [12] | Potency [13] | outcome [14] | max response [15] 2.24% | Potency [17]

C=CCOc1cc(Cl)ccc1C(=O)NCCN(CC)CC
inactive: outcome [2] | outcome [3] | outcome [4] | outcome [16] | outcome [8] | Potency [9] | Potency [10] | outcome [11] | Potency [13] | outcome [14] | max response [15] -13.3%

CCCCCCCC/C=C\CCCCCCCC(=O)OC[C@@H](O)[C@H]1OC[C@H](O)[C@H]1O
inactive: outcome [2] | outcome [3] | outcome [4] | outcome [16] | Potency [5] | outcome [8] | Potency [9] | Potency [10] | outcome [11] | Potency [12] | Potency [13] | outcome [14] | max response [15] 7.57% | Potency [17]

CC(C)COC(=O)CCCCC(=O)OCC(C)C
inactive: outcome [18] | outcome [3] | outcome [4] | outcome [16] | Potency [5] | outcome [8] | Potency [9] | Potency [10] | outcome [11] | Potency [12] | Potency [13] | outcome [14] | max response [15] -8.63% | Potency [17]

CC(C)c1ccccc1O
inactive: outcome [18] | outcome [3] | outcome [4] | Potency [5] | outcome [8] | Potency [9] | Potency [10] | outcome [11] | Potency [12] | Potency [13] | outcome [14] | max response [15] 12.5% | Potency [17]

CNCc1ccccc1
inactive: outcome [1] | outcome [3] | outcome [4] | outcome [16] | Potency [5] | Potency [6] | outcome [7] | outcome [8] | Potency [9] | Potency [10] | outcome [11] | Potency [12] | Potency [13] | outcome [14] | max response [15] -3.32% | Potency [17]

CC(C)COC(=O)COc1ccc(Cl)cc1Cl
inactive: Potency [19] | outcome [1] | outcome [3] | outcome [4] | Potency [5] | Potency [6] | outcome [7] | outcome [8] | Potency [9] | Potency [10] | outcome [11] | Potency [12] | Potency [13] | outcome [14] | max response [15] 6.46%

CCC(CO)CO
inactive: outcome [18] | outcome [3] | outcome [4] | outcome [16] | outcome [8] | Potency [9] | Potency [10] | outcome [11] | Potency [12] | Potency [13] | outcome [14] | max response [15] -4.1%

N#CCCOCCOCCC#N
inactive: outcome [2] | outcome [3] | outcome [4] | outcome [16] | Potency [5] | outcome [8] | Potency [9] | Potency [10] | outcome [11] | Potency [12] | Potency [13] | outcome [14] | max response [15] 9.79% | Potency [17]

CCN1CN(CC)CN(CC)C1
inactive: outcome [2] | outcome [3] | outcome [4] | outcome [16] | outcome [8] | Potency [9] | Potency [10] | outcome [11] | Potency [12] | Potency [13] | outcome [14] | max response [15] 4.59%

Cc1nc([N+](=O)[O-])cn1-c1ccc([N+](=O)[O-])cc1
inactive: outcome [2] | outcome [3] | outcome [4] | outcome [16] | outcome [8] | Potency [9] | Potency [10] | outcome [11] | Potency [12] | Potency [13] | outcome [14] | max response [15] 4.25% | Potency [17]

CC(C)COC(=O)/C=C/c1ccccc1
inactive: outcome [1] | outcome [3] | outcome [4] | outcome [16] | Potency [6] | outcome [7] | outcome [8] | Potency [9] | Potency [10] | outcome [11] | Potency [13] | outcome [14] | max response [15] -4.89% | Potency [17]

O=C(Nc1cccc(C2=NCCN2)c1)Nc1cccc(C2=NCCN2)c1
inactive: activity change, negative = cytotoxicity [3] 3.42% [at 15.8 µM] | activation (H2AX phosphorylation) [4] 0.307% [at 31.6 µM] | activation [16] -0.385% [at 15.8 µM] | activity change, negative = cytotoxicity [5] 4.49% [at 31.6 µM] | activity change, negative = cytotoxicity [8] 1.81% [at 15.8 µM] | activity change, negative = cytotoxic [9] -5.26% [at 15.8 µM] | cytotoxicity [10] -3.81% [at 15.8 µM] | activity change, negative = cytotoxic [11] 2.87% [at 15.8 µM] | cytotoxicity increase [12] -2.61% [at 15.8 µM] | activity change, negative = cytotoxicity [13] -0.101% [at 15.8 µM] | viability change, negative = cytotoxic [14] 1.42% [at 15.8 µM] | max response [15] -2.84% | activity change [17] -4.45% [at 15.8 µM, active compounds read high]

Nc1ccnc(=O)[nH]1
inactive: outcome [2] | outcome [3] | outcome [4] | Potency [5] | outcome [8] | Potency [9] | Potency [10] | outcome [11] | Potency [12] | Potency [13] | outcome [14] | max response [15] 4.83% | Potency [17]

C=CC(C)(O)CC/C=C(\C)CC (stereo not drawn)
inactive: outcome [2] | outcome [3] | outcome [4] | outcome [16] | Potency [5] | outcome [8] | Potency [9] | Potency [10] | outcome [11] | Potency [12] | Potency [13] | outcome [14] | max response [15] 5.46% | Potency [17]

O=C1OC(=O)c2cc(Oc3ccc4c(c3)C(=O)OC4=O)ccc21
inactive: outcome [2] | outcome [3] | outcome [4] | outcome [16] | Potency [5] | outcome [8] | Potency [9] | Potency [10] | outcome [11] | Potency [12] | Potency [13] | outcome [14] | max response [15] 3.57% | Potency [17]

CC(=O)OC(C)(C)Cc1ccccc1
inactive: outcome [2] | outcome [3] | outcome [4] | outcome [16] | outcome [8] | Potency [9] | Potency [10] | outcome [11] | Potency [12] | Potency [13] | outcome [14] | max response [15] 6.53% | Potency [17]
